Assays:
Assay in all cases: DAPPL (digital affinity profiling via proximity ligation, sequencing); 10 mM Tris-HCl pH 7.5, 50 mM NaCl, 1 mM DTT, 4% glycerol, room temperature, 30 min; GST-TFs on glutathione beads, 16-mer random dsDNA library, 0.1% formaldehyde crosslink after washing; high values mean tight binding
Conditions in all cases: protein: recombinant; tags: N-terminal GST; dsDNA, one strand shown
[1] = target: T1, FLI1 (Homo sapiens, UniProt Q01543 1-452)
T1 sequence: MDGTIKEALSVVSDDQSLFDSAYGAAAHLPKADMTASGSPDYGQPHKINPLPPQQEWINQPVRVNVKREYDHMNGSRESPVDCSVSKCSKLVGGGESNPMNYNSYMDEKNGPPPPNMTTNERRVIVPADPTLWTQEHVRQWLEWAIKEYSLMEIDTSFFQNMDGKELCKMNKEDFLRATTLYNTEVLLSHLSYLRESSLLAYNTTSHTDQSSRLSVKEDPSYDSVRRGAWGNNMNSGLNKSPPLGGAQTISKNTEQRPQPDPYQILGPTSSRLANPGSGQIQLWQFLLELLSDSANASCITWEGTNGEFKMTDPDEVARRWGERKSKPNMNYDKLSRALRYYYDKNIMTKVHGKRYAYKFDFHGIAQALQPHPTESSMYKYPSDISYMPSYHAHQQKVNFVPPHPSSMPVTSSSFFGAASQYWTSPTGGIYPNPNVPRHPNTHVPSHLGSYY
Method in brief: (§1)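 Each value of binding signal is a hexamer's read frequency for a factor divided by the same hexamer's frequency in the tag-only sample. Barcoded, bead-captured GST fusions of human transcription factors made in yeast were pooled with that sample and incubated with 200 nmole of a random double-stranded 16-mer DNA library in Tris/NaCl/DTT/glycerol buffer at room temperature for 30 min. Washing, 0.1% formaldehyde crosslinking, proximity ligation, PCR and Illumina NextSeq500 sequencing followed.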

[2] = target: T2, ELK1 (Homo sapiens, UniProt P19419 1-428)
T2 sequence: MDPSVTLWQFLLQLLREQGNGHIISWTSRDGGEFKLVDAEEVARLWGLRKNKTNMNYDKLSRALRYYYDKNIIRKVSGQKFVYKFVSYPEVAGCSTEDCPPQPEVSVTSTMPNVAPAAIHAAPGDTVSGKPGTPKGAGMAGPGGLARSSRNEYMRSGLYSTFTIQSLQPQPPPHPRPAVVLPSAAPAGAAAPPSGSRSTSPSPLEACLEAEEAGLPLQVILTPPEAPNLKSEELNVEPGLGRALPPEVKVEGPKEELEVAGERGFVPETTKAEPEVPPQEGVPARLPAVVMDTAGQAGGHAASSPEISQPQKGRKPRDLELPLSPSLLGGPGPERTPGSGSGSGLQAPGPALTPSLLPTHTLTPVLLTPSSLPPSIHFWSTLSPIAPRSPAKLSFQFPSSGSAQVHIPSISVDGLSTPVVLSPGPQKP
Method in brief: as §1

[3] = target: T3, GABPA (Homo sapiens, UniProt Q06546 1-454)
T3 sequence: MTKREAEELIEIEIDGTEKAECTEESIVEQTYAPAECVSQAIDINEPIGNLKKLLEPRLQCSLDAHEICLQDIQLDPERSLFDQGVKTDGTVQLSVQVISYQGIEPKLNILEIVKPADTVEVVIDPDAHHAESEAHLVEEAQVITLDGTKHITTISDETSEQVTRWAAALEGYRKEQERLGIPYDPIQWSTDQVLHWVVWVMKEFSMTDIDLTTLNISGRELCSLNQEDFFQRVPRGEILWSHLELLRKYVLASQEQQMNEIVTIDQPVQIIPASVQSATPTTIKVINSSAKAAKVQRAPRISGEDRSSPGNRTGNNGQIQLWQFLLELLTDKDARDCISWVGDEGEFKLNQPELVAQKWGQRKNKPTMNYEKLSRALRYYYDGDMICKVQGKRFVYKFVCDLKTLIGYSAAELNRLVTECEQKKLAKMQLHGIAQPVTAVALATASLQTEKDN
Method in brief: as §1

[4] = target: T4, ERG (Homo sapiens, UniProt P11308 1-479)
T4 sequence: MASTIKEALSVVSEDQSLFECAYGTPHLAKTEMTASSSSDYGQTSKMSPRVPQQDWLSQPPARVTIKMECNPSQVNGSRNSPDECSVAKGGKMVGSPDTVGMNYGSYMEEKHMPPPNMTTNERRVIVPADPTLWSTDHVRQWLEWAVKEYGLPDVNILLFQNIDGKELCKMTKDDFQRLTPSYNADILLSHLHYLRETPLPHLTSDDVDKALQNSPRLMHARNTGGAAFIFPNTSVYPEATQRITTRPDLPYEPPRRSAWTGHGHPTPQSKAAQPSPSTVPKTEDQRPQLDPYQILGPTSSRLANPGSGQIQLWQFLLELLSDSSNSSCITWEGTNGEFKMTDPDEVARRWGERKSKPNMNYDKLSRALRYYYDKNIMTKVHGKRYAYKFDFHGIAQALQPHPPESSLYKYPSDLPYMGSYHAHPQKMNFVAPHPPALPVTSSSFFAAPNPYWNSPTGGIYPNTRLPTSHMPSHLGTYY
Method in brief: as §1

[5] = target: ELF1 (Homo sapiens, UniProt P32519 1-619)
ELF1, sequence (P32519 whole entry): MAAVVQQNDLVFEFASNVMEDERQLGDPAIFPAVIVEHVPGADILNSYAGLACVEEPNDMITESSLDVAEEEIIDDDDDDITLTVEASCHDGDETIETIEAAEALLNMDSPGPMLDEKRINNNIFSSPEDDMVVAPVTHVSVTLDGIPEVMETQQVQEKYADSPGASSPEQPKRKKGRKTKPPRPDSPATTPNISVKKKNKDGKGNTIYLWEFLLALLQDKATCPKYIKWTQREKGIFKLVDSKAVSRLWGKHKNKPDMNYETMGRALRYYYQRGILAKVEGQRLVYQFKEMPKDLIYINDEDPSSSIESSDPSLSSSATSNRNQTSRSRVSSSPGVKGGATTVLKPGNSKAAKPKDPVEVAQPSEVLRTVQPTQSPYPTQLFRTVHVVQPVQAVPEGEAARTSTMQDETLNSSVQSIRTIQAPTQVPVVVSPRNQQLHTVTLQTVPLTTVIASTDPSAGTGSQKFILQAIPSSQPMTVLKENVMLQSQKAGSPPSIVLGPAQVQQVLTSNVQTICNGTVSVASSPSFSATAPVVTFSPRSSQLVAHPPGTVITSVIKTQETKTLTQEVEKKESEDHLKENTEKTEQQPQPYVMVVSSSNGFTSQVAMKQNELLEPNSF
Method in brief: as §1

[6] = target: T5, EHF (Homo sapiens, UniProt Q9NZC4 1-300)
T5 sequence: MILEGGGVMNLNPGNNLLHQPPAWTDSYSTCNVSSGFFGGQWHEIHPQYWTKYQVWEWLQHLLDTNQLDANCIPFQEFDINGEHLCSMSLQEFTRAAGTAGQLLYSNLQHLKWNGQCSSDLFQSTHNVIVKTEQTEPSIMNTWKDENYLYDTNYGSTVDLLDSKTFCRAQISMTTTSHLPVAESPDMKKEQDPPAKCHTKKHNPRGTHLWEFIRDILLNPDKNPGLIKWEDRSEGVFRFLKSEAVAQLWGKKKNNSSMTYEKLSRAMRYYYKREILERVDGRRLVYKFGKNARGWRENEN
Method in brief: as §1

[7] = target: SPI1 (Homo sapiens, UniProt P17947 1-270)
Method in brief: as §1

[8] = target: SPIB (Homo sapiens, UniProt Q01892 1-262)
SPIB, sequence (Q01892 whole entry): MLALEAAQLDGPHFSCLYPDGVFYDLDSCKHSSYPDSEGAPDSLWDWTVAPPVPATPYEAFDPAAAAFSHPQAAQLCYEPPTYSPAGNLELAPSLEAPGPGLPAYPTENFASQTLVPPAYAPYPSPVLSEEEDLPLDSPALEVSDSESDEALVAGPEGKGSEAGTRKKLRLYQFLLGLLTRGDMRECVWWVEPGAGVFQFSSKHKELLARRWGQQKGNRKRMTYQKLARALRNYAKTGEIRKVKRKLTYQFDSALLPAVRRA
Method in brief: as §1

[9] = target: T6, ELK3 (Homo sapiens, UniProt P41970 1-407)
T6 sequence: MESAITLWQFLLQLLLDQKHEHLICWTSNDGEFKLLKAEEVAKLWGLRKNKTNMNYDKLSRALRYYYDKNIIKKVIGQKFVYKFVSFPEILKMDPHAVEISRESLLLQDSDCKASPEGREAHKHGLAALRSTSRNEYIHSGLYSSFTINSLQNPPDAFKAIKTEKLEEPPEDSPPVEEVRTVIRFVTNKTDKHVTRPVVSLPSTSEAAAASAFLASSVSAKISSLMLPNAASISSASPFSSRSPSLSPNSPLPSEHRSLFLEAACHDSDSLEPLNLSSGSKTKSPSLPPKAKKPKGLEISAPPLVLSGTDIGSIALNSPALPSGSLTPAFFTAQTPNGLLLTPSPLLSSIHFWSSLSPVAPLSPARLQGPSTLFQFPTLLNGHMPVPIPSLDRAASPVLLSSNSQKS
Method in brief: as §1

Row | Sequence | binding signal [1] | binding signal [2] | binding signal [3] | binding signal [4] | binding signal [5] | binding signal [6] | binding signal [7] | binding signal [8] | binding signal [9]
1 | AAAGGG | 1.21 fold enrichment (6-mer frequency, TF over GST control) | 1.11 fold enrichment (6-mer frequency, TF over GST control) | 1.22 fold enrichment (6-mer frequency, TF over GST control) | 1.12 fold enrichment (6-mer frequency, TF over GST control) | 1.09 fold enrichment (6-mer frequency, TF over GST control) | 1.2 fold enrichment (6-mer frequency, TF over GST control) | 1.68 fold enrichment (6-mer frequency, TF over GST control) | 1.19 fold enrichment (6-mer frequency, TF over GST control) | 1.1 fold enrichment (6-mer frequency, TF over GST control)
2 | CGTTAT | 1.14 fold enrichment (6-mer frequency, TF over GST control) | 1.11 fold enrichment (6-mer frequency, TF over GST control) | 1.11 fold enrichment (6-mer frequency, TF over GST control) | 1.1 fold enrichment (6-mer frequency, TF over GST control) | 1.17 fold enrichment (6-mer frequency, TF over GST control) | 1.07 fold enrichment (6-mer frequency, TF over GST control) | 1.11 fold enrichment (6-mer frequency, TF over GST control) | 1.16 fold enrichment (6-mer frequency, TF over GST control) | 1.26 fold enrichment (6-mer frequency, TF over GST control)
3 | CCTCAA | 1.47 fold enrichment (6-mer frequency, TF over GST control) | 1.32 fold enrichment (6-mer frequency, TF over GST control) | 1.46 fold enrichment (6-mer frequency, TF over GST control) | 1.26 fold enrichment (6-mer frequency, TF over GST control) | 1.32 fold enrichment (6-mer frequency, TF over GST control) | 1.39 fold enrichment (6-mer frequency, TF over GST control) | 1.55 fold enrichment (6-mer frequency, TF over GST control) | 1.42 fold enrichment (6-mer frequency, TF over GST control) | 1.44 fold enrichment (6-mer frequency, TF over GST control)
4 | CACAAC | 1.24 fold enrichment (6-mer frequency, TF over GST control) | 1.24 fold enrichment (6-mer frequency, TF over GST control) | 1.3 fold enrichment (6-mer frequency, TF over GST control) | 1.25 fold enrichment (6-mer frequency, TF over GST control) | 1.28 fold enrichment (6-mer frequency, TF over GST control) | 1.21 fold enrichment (6-mer frequency, TF over GST control) | 1.21 fold enrichment (6-mer frequency, TF over GST control) | 1.23 fold enrichment (6-mer frequency, TF over GST control) | 1.22 fold enrichment (6-mer frequency, TF over GST control)
5 | GGATGT | 1.5 fold enrichment (6-mer frequency, TF over GST control) | 1.7 fold enrichment (6-mer frequency, TF over GST control) | 1.39 fold enrichment (6-mer frequency, TF over GST control) | 1.82 fold enrichment (6-mer frequency, TF over GST control) | 1.44 fold enrichment (6-mer frequency, TF over GST control) | 1.74 fold enrichment (6-mer frequency, TF over GST control) | 1.53 fold enrichment (6-mer frequency, TF over GST control) | 1.61 fold enrichment (6-mer frequency, TF over GST control) | 1.65 fold enrichment (6-mer frequency, TF over GST control)
6 | TTGATT | 1.48 fold enrichment (6-mer frequency, TF over GST control) | 1.32 fold enrichment (6-mer frequency, TF over GST control) | 1.31 fold enrichment (6-mer frequency, TF over GST control) | 1.29 fold enrichment (6-mer frequency, TF over GST control) | 1.29 fold enrichment (6-mer frequency, TF over GST control) | 1.26 fold enrichment (6-mer frequency, TF over GST control) | 1.18 fold enrichment (6-mer frequency, TF over GST control) | 1.26 fold enrichment (6-mer frequency, TF over GST control) | 1.2 fold enrichment (6-mer frequency, TF over GST control)
7 | CCCTTT | 1.47 fold enrichment (6-mer frequency, TF over GST control) | 1.36 fold enrichment (6-mer frequency, TF over GST control) | 1.51 fold enrichment (6-mer frequency, TF over GST control) | 1.45 fold enrichment (6-mer frequency, TF over GST control) | 1.36 fold enrichment (6-mer frequency, TF over GST control) | 1.35 fold enrichment (6-mer frequency, TF over GST control) | 1.96 fold enrichment (6-mer frequency, TF over GST control) | 1.49 fold enrichment (6-mer frequency, TF over GST control) | 1.43 fold enrichment (6-mer frequency, TF over GST control)
8 | CTTGAC | 1.17 fold enrichment (6-mer frequency, TF over GST control) | 1.3 fold enrichment (6-mer frequency, TF over GST control) | 1.3 fold enrichment (6-mer frequency, TF over GST control) | 1.2 fold enrichment (6-mer frequency, TF over GST control) | 1.2 fold enrichment (6-mer frequency, TF over GST control) | 1.14 fold enrichment (6-mer frequency, TF over GST control) | 1.18 fold enrichment (6-mer frequency, TF over GST control) | 1.19 fold enrichment (6-mer frequency, TF over GST control) | 1.23 fold enrichment (6-mer frequency, TF over GST control)

— paper PMC7862700, “An all-to-all approach to the identification of sequence-specific readers for epigenetic DNA modifications on cytosine”
